In the library only some 2.5% were active in any assay of this set; here they are far more common.
LASV entry inh: qHTS for Inhibitors of binding or entry into cells for Lassa Virus; Lassa virus pseudotype entry inhibition, cell reporter; Potency, µM (titrated, usually from 37.9 µM), for inactives: top-dose activity change, negative = inhibition, hits mostly inhibitors; 300,000 tested, 1.2% active; calls by dose curve; tested in HEK293 cells; note: nearly all actives have a fitted effect of over 50% in size
VACV mCherry inh: qHTS for Stage-Specific Inhibitors of Vaccinia Orthopoxvirus: mCherry Reporter Primary qHTS | Vaccinia virus mCherry reporter infection, fluorescence | Potency, µM (series often up to 36.5 µM), inactives show at the top dose activity change, negative = inhibition, hits mostly inhibitors | 310,000 tested, 0.63% active; calls by dose curve; tested in A549 cells; note: nearly all actives have a fitted effect of over 35% in size
Marburg entry inh: qHTS for inhibitors of binding or entry into cells for Marburg Virus; Marburg virus pseudotyped entry inhibition, cell reporter; Potency, µM (titrated, usually from 37.8 µM), for inactives: at the highest dose activity change, negative = inhibition, usual class: inhibitors; 300,000 tested, 1.8% active; AID 540276, 2011; calls by dose curve; tested in HEK293 cells
Vaccinia Venus: qHTS for Stage-Specific Inhibitors of Vaccinia Orthopoxvirus: Venus Reporter Primary qHTS; Vaccinia virus Venus reporter expression, fluorescence; AID 720580, 2013; Potency, µM (series often up to 36.5 µM), inactives show at the highest dose activity change, negative = inhibition, actives largely listed as inhibitors; 330,000 tested, 0.46% active; calls by dose curve; tested in A549 cells; note: nearly all actives have a fitted effect of over 30% in size
* hit, by the source's call; i = inactive; ? = inconclusive; . = not tested or not shown; ! = a repeat was not active; [ ] = another dose, or the depositor's remark. % is set by controls: 0 for no effect and ±100 for the full control effect; potency is the fitted concentration of half-maximal effect.

SMILES	LASV entry inh	VACV mCherry inh	Marburg entry inh	Vaccinia Venus
COc1cccc(C2(CC(=O)N3CCN(c4ccccn4)CC3)CC(=O)N(C3CCCC3)C2=O)c1 (stereo not drawn)	.	-1%	.	-17%
Cc1cc(=O)[nH]c(NN=Cc2c(Cl)cccc2Cl)n1	17%	-9%	21%	-13%
CCOc1ccc(NC(=O)CSCC(=O)O)cc1	3%	.	13%	.
C=CCNc1ncnc2c1[nH]c1ccc(Cl)cc12	10µM*	?	?	?
CC1OC(CC(=O)O)CC2=C1C(=O)c1c(O)cccc1C2=O (stereo not drawn)	0.56µM*	?	0.5µM*	?
C=CCOC(=O)N[C@H](c1ccc2ccccc2c1)[C@H](C)C=CCC(=O)OC	?	.	-4%[14.2 µM]	.
CC(/C=C1\SC(=Nc2cccnc2)NC1=O)=C\c1ccccc1	?	-18%	?	2%
COC(=O)C/C=C/[C@@H](C)[C@H](OC)c1ccccc1Br	.	.	-11%[14.2 µM]	.
O=C(Nc1cccc(C(F)(F)F)c1)Nc1ccc(N2CCCC2)c(S(=O)(=O)Nc2ccccc2Cl)c1	4µM*	11µM*	2.5µM*	11µM*
Cc1nc(-c2ccc(F)cc2)c(CC(=O)Nc2ccc(C)c(S(=O)(=O)N3CCOCC3)c2)s1	?	i	5µM*	-5%
Cc1ccc(S(=O)(=O)C(c2ccccc2)c2c(C)noc2C)cc1 (stereo not drawn)	0%	-10%	0.63µM*	-15%
Cc1cccc2cc(CN(Cc3ccccc3)C(=S)NCCCN(C)C)c(=O)[nH]c12	-27%[46.1 µM]	i	4µM*	-7%
Cn1cnc([N+](=O)[O-])c1Oc1ccc2ccccc2c1	?	6.3µM*	?	7.9µM*
O=C(N/N=C/c1cccs1)[C@H]1C[C@@H]1c1ccccc1	-14%	i	19%	4%
COC(=O)N[C@H](CC(C)=O)c1ccc2c(c1)OCO2	.	.	-17%[14.2 µM]	.
CNC(=O)Oc1ccc2c(c1)[C@]1(C)CCN(C)[C@@H]1N2C	-7%	i	0.28µM*!	-3%
CN1CCN(c2ccc(Cl)cc2NC(=O)c2cccc(S(=O)(=O)N(C)C)c2)CC1	0%	-29%	?	-21%
COc1cccc(CN2CCC3(CCC(CNC(=O)c4ccccc4)O3)CC2)c1 (stereo not drawn)	.	-9%	.	-9%
CCOc1ccc(S(=O)(=O)NCc2ccncc2)cc1NC(=O)c1ccccc1	?	-9%	3.5µM*	-20%
CCN1C(=O)CC(c2ccccc2)N(C2CCCC2)c2nc(Nc3ccc(C(=O)NC4CCN(C)CC4)cc3OC)ncc21 (stereo not drawn)	.	-25%	.	?
CCCCOc1ccc(C2=CSC3=NCCN23)cc1[N+](=O)[O-]	-27%	-10%	22µM*	-10%
CCC(=O)Nc1ccc(C2C(=O)c3ccccc3C2=O)cc1	?	i	10µM*	-9%
CCc1ccc(NC(=O)CSc2nnc(-c3ccccc3)n2C)cc1	.	-14%	.	-16%
Cc1cccc2c(N3CCCC3)nc(CNS(=O)(=O)c3ccccc3Cl)nc12	.	-6%	.	3%
C=CC[C@@H](CC(=O)N(CCO)Cc1ccccc1)C(=O)N[C@H](COC(=O)[C@@H](CC=C)CC(=O)OC(C)(C)C)Cc1c[nH]c2ccccc12	.	-30%	.	?
SMILES	LASV entry inh	VACV mCherry inh	Marburg entry inh	Vaccinia Venus
COc1cc(/C=C/C(C)=NNc2ccccc2)ccc1O	-27%[46.1 µM]	3.5µM*	?	-21%
CCOC(=O)C1=C(NC(=S)NC(=O)c2ccccc2)c2ccccc2CC12CCCC2	2.6µM*	?	3.7µM*	2%
O=C(NNC1=NS(=O)(=O)c2ccccc21)c1ccc(Cl)cc1	.	i	.	-11%
CC(/C=N/Nc1nncc(=O)[nH]1)=C\c1ccccc1	?	-12%	3%	-1%
CCCOc1c(OC)cccc1C1CC(=O)Nc2cc3c(cc21)OCO3 (stereo not drawn)	7.1µM*	.	?	?
CN(c1ccccc1)S(=O)(=O)c1cccc(NC(=O)CSc2nncs2)c1	10µM*	-12%	?	-19%
CCOC(=O)c1c(C)[nH]c(C(=O)COC(=O)/C=C/c2ccc(OC(F)F)cc2)c1C	-2%	i	-7%	-6%
C=C(NC(=O)C(=C)NC(=O)c1csc(C2=NC3c4csc(n4)C4NC(=O)c5csc(n5)C(C(C)(O)C(C)O)NC(=O)C5CSC(=N5)/C(=C/C)NC(=O)C(C(C)O)NC(=O)c5csc(n5)C3(CC2)NC(=O)C(C)NC(=O)C(=C)NC(=O)C(=C)NC(=O)C(C(C)C)NC2C=Cc3c(C(C)O)cc(nc3C2O)C(=O)OC4C)n1)C(N)=O (stereo not drawn)	6.3µM*	-27%	4µM*	-21%
O=C(Cc1cccs1)N(Cc1cccs1)C1(C(=O)NC2CCCC2)CCCCC1	5%	.	-30%	.
COc1ccc(CCNc2oc(-c3ccccc3OC)nc2C#N)cc1OC	-4%	.	-9%	-17%

Screens (PubChem)
